In PubChem BioAssay AID1159580 (chemical genetic matrix, 2015):
“And” between values parts separate entries of the source, which are not always exact repeats. Equal values may be shown once. The campaign covered roughly 5,500 compounds. About 2,000 (36%) were called active. Inconclusive results (about 18%) are left out. Cut-off read from the data, not from the text of the source: active = normalized growth mostly below about 0.91 (no sharp cut-off); inconclusive = no clear call, values can overlap the other calls; inactive = mostly above about 0.92. The list shows a part of the results.

Experiment: chemical genetic growth profiling, strain panel (AID 1159580);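 note: tested at 20 µM; growth read once vehicle control cultures reached saturation at 30 °C; 1 = growth at the plate median or of vehicle wells; lower values mean less growth of the strain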
Settings: S. cerevisiae deletion strains, growth OD

Measured: normalized growth

COc1ccc(-c2cc(=O)c3c(O)c(OC)c(O[C@H]4O[C@H](CO[C@@H]5O[C@@H](C)[C@H](O)[C@@H](O)[C@H]5O)[C@@H](O)[C@H](O)[C@H]4O)cc3o2)cc1
inactive: locus YAL021C, strain ccr4, stronger effect = lower value 1.02 | locus YAL026C, strain drs2, stronger effect = lower value 1 | locus YAL030W, strain snc1, stronger effect = lower value 1.01 | locus YBL061C, strain skt5, stronger effect = lower value 0.996 | locus YBR009C, strain hhf1, stronger effect = lower value 1 | locus YBR021W, strain FUR4, stronger effect = lower value 1.02 | locus YBR023C, strain chs3, stronger effect = lower value 0.996 | locus YBR171W, strain sec66, stronger effect = lower value 0.989 | locus YBR229C, strain ROT2, stronger effect = lower value 1.01 | locus YBR231C, strain swc5, stronger effect = lower value 0.977 | locus YBR279W, strain paf1, stronger effect = lower value 0.987 | locus YCL011C, strain gbp2, stronger effect = lower value 0.991 | locus YCL016C, strain dcc1, stronger effect = lower value 1.01 | locus YCL029C, strain bik1, stronger effect = lower value 1.04 | locus YCL061C, strain MRC1, stronger effect = lower value 1 | locus YCL069W, strain vba3, stronger effect = lower value 1 | locus YCR088W, strain abp1, stronger effect = lower value 1.01 | locus YDL005C, strain med2, stronger effect = lower value 1 | locus YDL035C, strain GPR1, stronger effect = lower value 1.02 | locus YDL040C, strain nat1, stronger effect = lower value 0.98 | locus YDL074C, strain BRE1, stronger effect = lower value 1.01 | locus YDL101C, strain DUN1, stronger effect = lower value 1.02 | locus YDL185W, strain tfp1, stronger effect = lower value 1.01 | locus YDL192W, strain arf1, stronger effect = lower value 1.01 | locus YDR001C, strain nth1, stronger effect = lower value 1 | locus YDR069C, strain doa4, stronger effect = lower value 0.967 | locus YDR101C, strain arx1, stronger effect = lower value 1.02 | locus YDR137W, strain rgp1, stronger effect = lower value 1.05 | locus YDR150W, strain NUM1, stronger effect = lower value 1.01 | locus YDR159W, strain sac3, stronger effect = lower value 0.995 | locus YDR162C, strain NBP2, stronger effect = lower value 1.03 | locus YDR195W, strain ref2 0.978 | locus YDR297W, strain sur2, stronger effect = lower value 0.988 | locus YDR318W, strain mcm21, stronger effect = lower value 1.02 | locus YDR334W, strain swr1, stronger effect = lower value 0.99 | locus YDR335W, strain msn5, stronger effect = lower value 1 | locus YDR388W, stronger effect = lower value 1.01 | locus YDR392W, strain spt3, stronger effect = lower value 0.981 | locus YDR502C, strain sam2, stronger effect = lower value 1.01 | locus YEL003W, strain gim4, stronger effect = lower value 0.982 | locus YEL037C, strain rad23, stronger effect = lower value 1 | locus YEL061C, strain CIN8 (second series), stronger effect = lower value 0.996 | locus YER015W, strain faa2, stronger effect = lower value 0.984 | locus YER016W, strain bim1, stronger effect = lower value 0.992 | locus YER110C, stronger effect = lower value 1.02 | locus YER111C, strain swi4, stronger effect = lower value 0.979 | locus YER155C, strain BEM2 (second series), stronger effect = lower value 0.972 | locus YER155C, strain BEM2, stronger effect = lower value 1.04 | locus YER167W, strain BCK2, stronger effect = lower value 1.02 | locus YFR010W, strain ubp6, stronger effect = lower value 0.994 | locus YGL078C, strain dbp3, stronger effect = lower value 1.01 | locus YGL086W, strain mad1, stronger effect = lower value 1.01 | locus YGL167C, strain pmr1, stronger effect = lower value 0.983 | locus YGL173C, strain kem1, stronger effect = lower value 0.996 | locus YGL227W, strain vid30, stronger effect = lower value 1 | locus YGL240W, strain doc1, stronger effect = lower value 0.998 | locus YGL248W, strain PDE1, stronger effect = lower value 1.01 | locus YGL253W, strain hxk2, stronger effect = lower value 1 | locus YGR078C, strain PAC10, stronger effect = lower value 0.999 | locus YGR135W, strain pre9, stronger effect = lower value 0.993 | locus YGR229C, strain SMI1, stronger effect = lower value 1.16 | locus YGR252W, strain gcn5, stronger effect = lower value 0.955 | locus YHR013C, strain ard1, stronger effect = lower value 1 | locus YHR027C, strain rpn1, stronger effect = lower value 0.99 | locus YHR030C, strain SLT2, stronger effect = lower value 1.02 and 0.993 | locus YHR079C, strain IRE1 (second series), stronger effect = lower value 1.01 | locus YHR079C, strain IRE1, stronger effect = lower value 1.01 | locus YHR094C, strain hxt1, stronger effect = lower value 1.01 | locus YHR129C, strain ARP1, stronger effect = lower value 1 | locus YHR142W, strain chs7, stronger effect = lower value 1.01 | locus YHR200W, strain rpn10, stronger effect = lower value 1.01 | locus YIL066C, strain RNR3, stronger effect = lower value 1.02 | locus YIL073C, strain SPO22, stronger effect = lower value 1.08 | locus YIL125W, strain kgd1, stronger effect = lower value 1.01 | locus YIR030C, strain dcg1, stronger effect = lower value 1.02 | locus YJL092W, strain hpr5, stronger effect = lower value 0.994 | locus YJL095W, strain BCK1 (second series), stronger effect = lower value 1 | locus YJL095W, strain BCK1, stronger effect = lower value 1.02 and 0.995 | locus YJL115W, strain asf1, stronger effect = lower value 0.999 | locus YJL129C, strain trk1, stronger effect = lower value 0.994 | locus YJL134W, strain LCB3, stronger effect = lower value 1.02 | locus YJL154C, strain vps35, stronger effect = lower value 1 | locus YJL164C, strain tpk1, stronger effect = lower value 1 | locus YJL166W, strain qcr8, stronger effect = lower value 1 | locus YJL168C, strain set2, stronger effect = lower value 1 | locus YJL187C, strain SWE1 (second series), stronger effect = lower value 1.01 | locus YJL187C, strain SWE1, stronger effect = lower value 1.02 | locus YJR066W, strain TOR1, stronger effect = lower value 0.906 | locus YKL009W, strain mrt4, stronger effect = lower value 1.05 | locus YKL068W, stronger effect = lower value 1.02 | locus YKL085W, strain MDH1 (second series), stronger effect = lower value 1.02 | locus YKL085W, strain MDH1, stronger effect = lower value 1.02 | locus YKL160W, strain elf1, stronger effect = lower value 0.997 | locus YKL190W, strain CNB1, stronger effect = lower value 1.01 | locus YKR001C, strain vps1, stronger effect = lower value 1.01 | locus YKR026C, strain gcn3, stronger effect = lower value 0.992 | locus YKR091W, strain srl3, stronger effect = lower value 0.998 | locus YLL001W, strain dnm1, stronger effect = lower value 1 | locus YLL026W, stronger effect = lower value 0.998 | locus YLL041C, strain sdh2, stronger effect = lower value 1 | locus YLR027C, strain aat2, stronger effect = lower value 0.988 | locus YLR039C, strain RIC1, stronger effect = lower value 1.1 | locus YLR058C, strain SHM2, stronger effect = lower value 1.02 | locus YLR102C, strain apc9, stronger effect = lower value 1.02 | locus YLR113W, strain HOG1, stronger effect = lower value 1.04 | locus YLR221C, strain rsa3, stronger effect = lower value 0.995 | locus YLR258W, strain gsy2, stronger effect = lower value 1.02 | locus YLR262C, strain YPT6 (second series), stronger effect = lower value 1.03 | locus YLR268W, strain sec22, stronger effect = lower value 1.03 | locus YLR320W, strain mms22, stronger effect = lower value 0.998 | locus YLR342W, strain FKS1 (second series), stronger effect = lower value 1.03 | locus YLR342W, strain FKS1, stronger effect = lower value 1 | locus YLR357W, strain rsc2, stronger effect = lower value 0.964 | locus YLR370C, strain arc18, stronger effect = lower value 0.995 | locus YLR371W, strain rom2, stronger effect = lower value 1.03 | locus YLR384C, strain iki3, stronger effect = lower value 0.978 | locus YLR418C, strain cdc73, stronger effect = lower value 1.03 | locus YML016C, strain PPZ1, stronger effect = lower value 0.991 | locus YML032C, strain rad52, stronger effect = lower value 1.03 | locus YML120C, strain ndi1, stronger effect = lower value 1.01 | locus YML124C, strain tub3, stronger effect = lower value 1.02 | locus YMR058W, strain fet3, stronger effect = lower value 0.928 | locus YMR078C, strain ctf18, stronger effect = lower value 1.02 | locus YMR125W, strain sto1, stronger effect = lower value 1 | locus YMR129W, stronger effect = lower value 0.996 | locus YMR205C, strain PFK2, stronger effect = lower value 1.05 | locus YMR223W, strain ubp8, stronger effect = lower value 1.01 | locus YMR231W, strain pep5, stronger effect = lower value 0.96 | locus YMR307W, strain GAS1, stronger effect = lower value 1.08 | locus YNL067W, strain RPL9B, stronger effect = lower value 1.01 | locus YNL071W, strain lat1, stronger effect = lower value 1.01 | locus YNL128W, strain TEP1, stronger effect = lower value 1.03 | locus YNL183C, strain NPR1, stronger effect = lower value 0.938 | locus YNL209W, strain ssb2, stronger effect = lower value 0.986 | locus YNL233W, strain BNI4, stronger effect = lower value 1.01 | locus YNL248C, strain rpa49, stronger effect = lower value 0.996 | locus YNL250W, strain rad50, stronger effect = lower value 1.04 | locus YNL271C, strain bni1, stronger effect = lower value 1.01 | locus YNL298W, strain CLA4, stronger effect = lower value 1.02 | locus YNL307C, strain MCK1, stronger effect = lower value 1.01 | locus YNL322C, strain KRE1 (second series), stronger effect = lower value 1 | locus YNR049C, strain mso1, stronger effect = lower value 1 | locus YNR052C, strain pop2, stronger effect = lower value 1.01 | locus YOL012C, strain htz1 0.859 | locus YOL147C, strain pex11, stronger effect = lower value 0.996 | locus YOR001W, strain rrp6, stronger effect = lower value 0.98 | locus YOR061W, strain CKA2, stronger effect = lower value 1.02 | locus YOR069W, strain VPS5, stronger effect = lower value 1.01 | locus YOR070C, strain gyp1, stronger effect = lower value 0.985 | locus YOR080W, strain dia2, stronger effect = lower value 0.992 | locus YOR083W, strain WHI5, stronger effect = lower value 0.998 | locus YOR106W, strain vam3, stronger effect = lower value 0.992 | locus YOR136W, strain idh2, stronger effect = lower value 1.02 | locus YOR144C, strain elg1, stronger effect = lower value 1.02 | locus YOR184W, strain ser1, stronger effect = lower value 1.04 | locus YOR231W, strain MKK1, stronger effect = lower value 1.03 | locus YOR265W, strain rbl2, stronger effect = lower value 1.02 | locus YOR270C, strain vph1, stronger effect = lower value 0.993 | locus YOR290C, strain snf2, stronger effect = lower value 0.992 | locus YOR316C, strain cot1, stronger effect = lower value 1.02 | locus YPL051W, strain arl3, stronger effect = lower value 0.995 | locus YPL078C, strain atp4, stronger effect = lower value 1.03 | locus YPL106C, strain sse1, stronger effect = lower value 0.974 | locus YPL240C, strain hsp82, stronger effect = lower value 0.995 | locus YPL241C, strain CIN2, stronger effect = lower value 1.01 | locus YPL256C, strain CLN2, stronger effect = lower value 0.994 | locus YPR119W, strain clb2, stronger effect = lower value 1.01 | locus YPR141C, strain kar3, stronger effect = lower value 1.02 | locus YPR163C, strain tif3, stronger effect = lower value 0.999 | locus YPR167C, strain met16, stronger effect = lower value 1.01 | strain wtn01, stronger effect = lower value 1.01
